From PubChem BioAssay

Assay: E. coli acrAB mutant growth effects, primary screen, E. coli filamentation inducers, strain DRC39, OD650, 24 h (AID 1178);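 also: growth measured as culture turbidity by optical density at 650 nm; test concentration not given here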
Settings: higher = more signal, called active from +8 up or from −8 down

z-score, inactive:
COc1cc(OC)c(C(O)C2C=CC3C(=O)N(c4ccccc4)C(=O)C3N2Nc2ccc(C(C)C)cc2)cc1Br (stereo not given) 0.238
CC(C)c1nc2cc(Br)ccc2c(=O)o1 0.692
CN1C(=O)[C@@H]2[C@@H](CC(COc3ccccc3)=C3[C@@H](CCc4ccccc4)OB(O)C[C@@H]32)C1=O 0.0204
O=C(NCCN1CCOCC1)[C@@H]1c2ccccc2C(=O)N(Cc2ccc(OC(F)(F)F)cc2)[C@H]1c1ccc(CO)cc1 0.248
CN(C)c1ccc(C(O)C2C=CC3C(=O)N(Cc4ccccc4)C(=O)C3N2n2cnnc2)cc1 (stereo not given) 0.0571
CC(C)C(O)C1C=CC2C(=O)NC(=O)C2N1Nc1ccccn1 (stereo not given) -1.03
COc1ccc([Si](C)(C)[C@@H]2[C@@H](CC(=O)N3Cc4ccccc4C[C@H]3CO)O[C@]3(C(=O)N(Cc4ccc(N5CCOC5=O)cc4)c4ccccc43)[C@H]2C)cc1 0.868
COCCOC(=O)N1C(=O)[C@@]2(c3cc(C#CCC(C(=O)OC)C(=O)OC)ccc31)[C@H](C(=O)Nc1nc3ccccc3s1)[C@H]1C(=O)O[C@H](c3ccccc3)[C@H](c3ccccc3)N1[C@@H]2c1ccc(O)cc1 0.378
COc1cc(CO)cc(I)c1O[C@H]1C=C(C(=O)NCCO)C[C@@H](NC2CCCCCC2)[C@@H]1O 0.901
O=C(NC1CC1)[C@@H]1c2ccccc2C(=O)N(Cc2ccc(OC(F)(F)F)cc2)[C@H]1c1ccc(CO)cc1 0.392
